Reference: PubChem BioAssay (NCI)
Values joined by “and” are separate entries in the source; they are usually repeats but may differ in a detail not shown here. Equal values may be shown once. About 83,000 compounds went through this panel and 20% of them were active in at least one assay; those are over-represented in the sample as a whole.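 How to read the values: 0–100, growth inhibition (40 = 60% inhibited); 0, no net growth; -100 to 0, cell death (-40 = 40% of starting cells died; -100 = all dead).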 Unmarked numbers belong to inactive results. Active and inactive are the calls of the source. How the source made its calls: active means growth percent below 10; inactive means the rest.

Tests used:
Experiment in all cases: NCI-60 one-dose screen, 48 h (100 = growth as untreated, 0 = no growth, -100 = all killed)
Settings in all cases: 10 µM unless noted
[1] = tested on: NCI-H23 lung
[2] = tested on: NCI-H226 lung
[3] = tested on: NCI-H322M lung
[4] = tested on: HOP-62 NSCLC
[5] = tested on: NCI-H460 lung
[6] = tested on: HOP-92 NSCLC
[7] = tested on: NCI-H522 lung
[8] = tested on: A549/ATCC NSCLC
[9] = tested on: 786-0 renal
[10] = tested on: COLO 205 colon
[11] = tested on: DU-145 prostate
[12] = tested on: K-562 leukemia
[13] = tested on: MALME-3M melanoma
[14] = tested on: MDA-MB-231 breast
[15] = tested on: RXF 393 renal
[16] = tested on: SF-268 CNS
[17] = tested on: SF-295 CNS
[18] = tested on: SF-539 CNS
[19] = tested on: UACC-257 melanoma
[20] = tested on: M14 melanoma

Row | SMILES | growth [1] | growth [2] | growth [3] | growth [4] | growth [5] | growth [6] [%] | growth [7] | growth [8] | growth [9] | growth [10] | growth [11] | growth [12] | growth [13] | growth [14] | growth [15] | growth [16] | growth [17] | growth [18] | growth [19] | growth [20]
1 | O=C(O)c1ccccc1Cc1ccc(F)c2ccccc12 | 97.5% and 105% | 107% | 109% and 112% | 94.3% and 109% | 109% and 99.2% | 74.6 | 94.5% and 89.9% | 101% and 95.3% | 125% and 110% | 101% and 121% | 90.6% and 116% | 103% and 98.4% | 102% and 117% | 115% and 106% | 107% and 95.9% | 102% and 103% | 71.1% and 103% | 117% and 107% | 107% and 98.8% | 129% and 102%
2 | O=C1c2cccc3cccc(c23)C(=O)N1N1C(=O)c2cccc3c(N4CCNCC4)ccc(c23)C1=O | 92.2% | 98.6% | 88.2% | 88.9% | 72.4% | 78.2 | 93.8% | 89.9% | 73.7% | 95.2% | 107% | -59.2% (active) | 88.9% | 85.8% | 101% | 88.7% | 101% | 100% | 95.2% | 96.6%
3 | FC(F)(F)Sc1ccc(/C=C/c2cc(/C=C/c3ccc(SC(F)(F)F)cc3)n(-c3ccccc3)n2)cc1 | 103% | 89.5% | 93.7% | 90.8% | 99.8% | 87.3 | 89.4% | 89.5% | 91.8% | 92.8% | 108% | 91% | 98.8% | 89.5% | 113% | 91% | 96.6% | 98.1% | 86.4% | 95.2%
4 | COc1ccc(N2CCN(S(=O)(=O)c3oc(-c4ccccc4)nc3C#N)CC2)cc1 | 57.3% | 64.5% | 97.6% | 106% | 94.8% | 101 | 25.2% | 99.4% | 85.5% | 80% | 104% | 15.3% | 69.6% | 77.2% | 66.4% | 102% | 104% | 68.2% | 88% | 47.4%
5 | CCN1C(=O)N(c2ccccc2)C2NC(=S)N(/N=C/C=C/c3ccccc3)C21 (stereo not given) | 21.1% | 2.92% (active) | 50.4% | 37.9% | 8.06% (active) | 28.8 | 14.8% | 24.9% | 37.2% | -8.16% (active) | 8.79% (active) | 8.8% (active) | 45.8% | 15.7% | 9.01% (active) | 31.9% | 2.91% (active) | -27% (active) | 39.5% | 0.94% (active)
6 | COc1nc(=O)n(C2C=CC(=O)O2)cc1F (stereo not given) | 102% | 106% | 102% | 110% | 110% | 87.8 | 39.1% | 123% | 92.5% | 46.5% | 81.1% | 40.8% | 45.5% | 100% | 80.7% | 85.7% | 98.2% | 99.1% | 88.8% | 69.9%
7 | O=C1/C(=C/c2ccccc2)CN(C(=O)C(Cl)Cl)C/C1=C\c1ccccc1 | -56.5% (active) | 95.6% | 37.4% | 75.2% | -29.7% (active) | 41.8 | -0.507% (active) | 20.8% | -15.8% (active) | -1.12% (active) | -14.3% (active) | 2.57% (active) | -38.5% (active) | -3.43% (active) | -35.2% (active) | 35.7% | -1.45% (active) | -14.9% (active) | 25% | -27.6% (active)
